{"source": "PubChem BioAssay (EPA / NIEHS)", "note": "Calls of active or inactive are those of the source. How the source made its calls: active means hit-call score of the fitted dose curve at least 0.9, where 1 is the maximum; inactive means score below 0.9."}
{"assay": "CCTE_Simmons_MITO_inhib_resp_rate: CCTE's HepG2 Seahorse XF Respirometric Screening Assay at Inhibited Respiratory State [full ETC block], Simmons Lab (AID 2284006)", "conditions": "actives raise or lower the signal", "method": "CCTE_Simmons_MITO is cell-based, respirometric assay using HepG2 cells and a Seahorse XF Analyzer to measure oxygen consumption rates over four temporal phases spanning a total of 72 minutes: pre-injection (pre-treatment), basal (following test compound injection), maximal (following FCCP uncoupler injection), and inhibited (following rotenone/antimycin A injection)CCTE_Simmons_MITO_inhib_resp_rate is one of 4 assay components calculated from the CCTE_Simmons_MITO assay. It is designed to make measurements of inhibited respiration using a form of respirometric reporter, as detected with […] signals by Seahorse XF96 technology. Data from the assay component CCTE_Simmons_MITO_inhib_resp_rate was analyzed at the endpoint, CCTE_Simmons_MITO_inhib_resp_rate_OCR, with bidirectional fitting relative to DMSO as the negative control and baseline of activity. Using a type of respirometric reporter, measures of inhibited respiration for gain or loss-of-signal activity can be used to understand cellular oxygen consumption as it relates to cellular respiration. To generalize the intended target to other relatable targets, this assay endpoint is annotated to the mitochondria intended target family, where the subfamily is respiration.\nTest chemicals were administered as a titrated series of 7 concentrations from 125 nM up to 100 uM [final] prior to kinetic endpoint detection at 6 minute intervals [3 min mix followed by 3 minutes measure] for 72 minutes. Three biological replicates of technical singles were run for every chemical concentration tested. Dimethylsulfoxide [DMSO] was used as the vehicle control. The electron transport chain inhibitor fenpyroximate was used as the positive control for decreased basal respiration and was administered as a titrated series of 6 concentrations from 250 nM up to 2.75 uM [final] with technical triplicates for the top concentration only. The uncoupler 2,4-dintirophenol was used as the positive control for increased basal respiration and was administered as a titrated series of 6 concentrations from 938 nM up to 40 uM [final] with technical triplicates for the top concentration only. A Seahorse XF Analzyer is required to measure the response."}
{"smiles": "Cc1cc(N=Nc2ccccc2C)ccc1N", "outcome": "inactive"}
{"smiles": "CCC[CH2][Sn]([Cl])([CH2]CCC)[CH2]CCC", "outcome": "inactive"}
{"smiles": "CCC(C)c1ccc(O)cc1", "note": "(configuration not stated)", "outcome": "inactive"}
{"smiles": "[Cl-].[Cl-].[Hg+2]", "AC50": "50 µM (active)"}
{"smiles": "Nc1ccc(N=Nc2ccccc2)cc1", "outcome": "inactive"}
{"smiles": "CCOC(=O)[C@]1(c2ccccc2)Oc2ccccc2[C@@H]1N", "outcome": "inactive"}
{"smiles": "CC(C)N(Cc1ccccc1)C(=O)C(C)(C)C", "outcome": "inactive"}
{"smiles": "CCCCCCCCn1sccc1=O", "outcome": "inactive"}
{"smiles": "CC(C)(C)C(O)(CCc1ccc(Cl)cc1)Cn1cncn1", "note": "(configuration not stated)", "outcome": "inactive"}
{"smiles": "C[C@]12C=CC3=C4CCC(=O)C=C4CC[C@H]3[C@@H]1CC[C@@H]2O", "outcome": "inactive"}
{"smiles": "COc1cc(C=O)cc2c1[C@H](COC(N)=O)[C@]1(OC(C)=O)ON2C[C@H]2[C@@H]1N2C(C)=O", "outcome": "inactive"}
{"smiles": "CC(C)COC(=O)c1ccccc1C(=O)OCC(C)C", "outcome": "inactive"}
